An excerpt weighted towards active compounds, which were near 19% of everything screened.
HT1080-NT tox = kills 2HG-producing HT-1080-NT fibrosarcoma cells; HT-1080-NT fibrosarcoma viability, CellTiter-Glo ATP luminescence, 48 h; Potency, µM (top dose mostly 46.1 µM), most hits filed as cytotoxic; 360,000 tested, 1.6% active;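 also: NT is the 2HG producing partner of a matched IDH1 knockdown line; nearly all actives have a fitted effect of over 55% in size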
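A 48-hour cytotoxicity screen used HT-1080-NT cells plated 2 hours before compound delivery. ATP-based CellTiter-Glo luminescence measured viability, normalized to DMSO and no-cell controls.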
KB-V1 MDR tox = kills drug-selected multidrug resistant KB-V1 cells; KB-V1 MDR cells viability, CellTiter-Glo, 72 h; 400,000 tested, 3.4% active; Potency, µM (highest dose often 46.1 µM), hits mostly cytotoxic; also: nearly all actives have a fitted effect of over 60% in size
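Readout: CellTiter-Glo luminescence, 10 min after addition. Cells: KB-V1 MDR subline, 72 h at 37 degrees C with compound. Analysis: corrected, normalized data fitted to concentration-effect curves.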
DT40 TDP1 CPT = DT40-hTDP1 cell growth loss with CPT; chicken DT40 Tdp1-/-;hTDP1 cells + 20 nM CPT, ATP luminescence, 48 h; Potency, µM (series often up to 46.2 µM), hits mostly inhibitors; 420,000 tested, 12% active; also: nearly all actives have a fitted effect of over 55% in size
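Chicken DT40 Tdp1-/- cells stably complemented with human TDP1 were seeded at 400 cells/well in medium containing 20 nM camptothecin, exposed to pin-transferred compounds, and grown at 37 °C for at least 48 hr. Viability was read as ATP luminescence.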
HT1080 IDH1KD tx = HT-1080 IDH1 knockdown cell toxicity (counter line) | HT-1080 IDH1 knockdown viability, ATP luminescence, 48 h | 360,000 tested, 2% active | AID 686971 | Potency, µM (top dose mostly 46.1 µM), usual class: cytotoxic
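Knockdown cells (IDH1KD HT-1080) received compounds 2 h after plating at 750 cells/well and were kept 48 h at 37 °C in 5% FBS RPMI. A CellTiter-Glo luminescence read gave % activity for curve fitting.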
KB-3-1 cytotox = KB-3-1 parental cell cytotoxicity; KB-3-1 viability, CellTiter-Glo ATP luminescence, 72 h; 400,000 tested, 1.4% active; Potency, µM (series often up to 46.1 µM), actives largely listed as cytotoxic; AID 1347075; also: nearly all actives have a fitted effect of over 60% in size
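Using CellTiter-Glo luminescence, growth of non-resistant KB-3-1 adenocarcinoma cells is assessed 72 h after pin-tool compound addition at 37 °C. Normalized responses across the concentration series yield fitted curves.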
TDP1 cell noCPT = qHTS for Inhibitors of human tyrosyl-DNA phosphodiesterase 1 (TDP1): qHTS in cells in absence of CPT; DT40 Tdp1-/- hTDP1 cells, no CPT, ATP luminescence, 48 h; 420,000 tested, 15% active; Potency, µM (top dose mostly 46.2 µM), usual class: inhibitors; also: nearly all actives have a fitted effect of over 55% in size
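Camptothecin absent (DMSO only). Human TDP1-complemented DT40 knockout cells, 400 cells/well, 37 °C for minimum 48 hr; ATP measured via CellTiter-Glo, 30 min dark incubation, luminescence.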
Hits are given with their value; 0 = inactive; ? = inconclusive; - = no result shown; [ ] = another dose, or the depositor's remark. Calls follow the shape of the dose curve; as a rule, active = well fitted curve in the direction sought with a large enough effect; inconclusive = small, poorly fitted or top-dose-only effect, or another doubt; inactive = no such curve, though single readings can be large; an effect the other way counts as inactive or inconclusive.

SMILES	HT1080-NT tox	KB-V1 MDR tox	DT40 TDP1 CPT	HT1080 IDH1KD tx	KB-3-1 cytotox	TDP1 cell noCPT
Cc1ccccc1NC(=O)CSc1ccc(-c2cccs2)nn1	-	-	?	-	-	23.1µM
CN(C)c1ccc(/C=C/c2ccnc3cc(Cl)cc(Cl)c23)cc1	-	0	?	-	0	?
CCCC[C@@H]1Cc2[nH][nH]c(=O)c2[C@H](c2cccc3ccccc23)O1	?	0	0	25.9µM	0	0
COc1cc(OC)cc(C(=O)N2CCN(C(=O)COc3ccccc3)CC2)c1	-	0	-	-	0	-
Cc1noc(C)c1CSc1nnc(-c2ccccc2F)n1CCc1ccccc1	0	?	18.4µM	0	0	?
N/C(=N\OC(=O)c1cccc(Cn2cc(C(F)(F)F)ccc2=O)c1)c1ccc(Cl)cc1	?	?	?	?	0	21µM
CCc1ccc(NC(=O)Cn2c(=O)n(CCCCC(=O)NCCc3ccc(Cl)cc3)c(=O)c3ccccc32)cc1	-	0	?	-	0	?
C=CCNc1nc2cc(-c3cccc(Cl)c3)sc2c(=O)n1C	?	?	13µM	?	0	16µM
CCC1=Nc2cc(C(=O)NCCc3ccc(OC)c(OC)c3)ccc2Sc2ccccc21	-	0	16µM	-	0	23µM
COc1ccccc1NC(=O)Cn1nc2c3cc(F)ccc3n(Cc3cccc(C)c3)cc-2c1=O	-	0	0	-	0	0
O=C1CC(NS(=O)(=O)c2cc(F)ccc2F)CN1c1ccc2c(c1)OCCO2 (centres undefined)	0	0	0	0	0	0
COc1cc2c(cc1OC)C(=S)NC(C)(C)C2	10µM	0	0	?	0	0
CC[n+]1c(C)n(C)c2cc(S(=O)(=O)N(C)C)ccc21	0	0	0	0	0	0
CS(=O)(=O)Nc1cccc(NC(=O)C2Cc3c(-c4cccc(C(N)=O)c4)ccnc3O2)c1 (centres undefined)	0	0	0	0	0	0
COc1ccccc1NC(=O)Cn1nnc(-c2ccccc2NC(=O)c2ccco2)n1	0	?	0	0	0	?
C/C(=N\NC(=O)c1nnn(-c2nonc2N)c1CN(C)c1ccccc1)c1ccccn1	?	?	4.61µM	?	5.8µM	4.61µM
Cc1cccc(N2C(=O)N3[C@H](c4ccc(Br)cc4)[C@@H]4C(=O)N(C(C)(C)C)C(=O)[C@@H]4[C@]3(C)C2=O)c1	0	0	18.4µM	0	0	?
O=C(c1ccc(S(=O)(=O)c2ccccc2Cl)c([N+](=O)[O-])c1)N1CCCCCC1	0	2.31µM	20.6µM	0	?	18.4µM
Cc1ccc(N2CC(NC(=O)C(=O)c3c[nH]c4ccccc34)CC2=O)cc1 (centres undefined)	-	-	0	-	-	0
CCCCN(C(=O)CC1CCCC1)c1c(N)n(CCCC)c(=O)[nH]c1=O	0	0	0	0	0	0
CN(CC(=O)Nc1ccc(Cl)c(C(F)(F)F)c1)C(=O)CCCc1nc2ccccc2c(=O)[nH]1	0	?	11.6µM	0	0	11.6µM
CN(C)CCNc1ncnc2c1sc1nc(N3CCCC3)c3c(c12)CC(C)(C)OC3	?	?	?	21µM	0	26µM
Cc1ccc(/C=C/c2nc3ccccc3c(=O)n2CCc2ccccc2)cc1	0	2.59µM	?	0	0	16.4µM
CN1CCN(C2=C(Cl)C(=O)N(c3ccc(Cl)c(Cl)c3)C2=O)CC1	?	0	29.1µM	?	0	?
Cc1nc2ccccc2nc1CN1CCOc2ccc(CN3CCc4sccc4C3)cc2C1	-	-	0	-	-	0
CC(C)Cn1c(N)c(C(=O)COC(=O)c2cc(C3CC3)nc3ccccc23)c(=O)n(C)c1=O	21µM	?	?	?	?	21µM

Screening results from PubChem BioAssay.
